Measured values taken from PubChem BioAssay AID651871 (Sanford-Burnham Center for Chemical Genomics, 2012).
Several values for one entry are separate records, joined by “and”; a condition that tells them apart may be missing. Equal values may be shown once.

These compounds were tested on HL-1 (assay: protection of cardiomyocytes from stress damage, SAR follow-up, cell-based, panel, H9c2 and HL-1, ATP luminescence, set 2 (AID 651871;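 note: cells exposed to stressor for 2 h before ATP readout; reference of the scale not given here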)). Conditions: H9c2/HL-1 cardiomyocytes, 2-deoxyglucose stress, with 2-deoxyglucose, run 12, at 79 µM (top of the series).
`CCOC(=O)c1cccc(NC(=O)CNC(=O)c2cc(-c3cc(OC)c(OC)c(OC)c3)nc3ccccc23)c1` showed an activity (protection/inhibition) of 63.3%. With `COc1ccc2nc(-c3cc(OC)c(OC)c(OC)c3)cc(C(=O)NCC(=O)Nc3ccc(C(C)=O)cc3)c2c1` the activity (protection/inhibition) was 62.5%. `COc1ccc2c(c1OC)C(=O)N1c3ccccc3C(=O)N(Cc3cccc(Cl)c3Cl)C21` (stereo not drawn) was tested, and the activity (protection/inhibition) was 65.5% and -16.5%.
